Bioassay records as filed in PubChem BioAssay.
In the library only some 4.7% were active in any assay of this set; here they are far more common.
PfHsp90 yeast 2 – reduces growth (ATP signal) of yeast expressing P. falciparum Hsp90; S. cerevisiae expressing PfHsp90, BacTiter-Glo ATP, 48 h; yeast lacking PDR1 and PDR3 efflux regulators; inhibition, % at 9.4 µM; 310,000 tested, 0.32% active; AID 504621;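 active = every replicate shows inhibition above about 80%, whatever the replicate mean, limit read from the data; inconclusive = mean inhibition reaches the set limit but some replicate falls short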;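 also: 0% = DMSO neutral controls and 100% = 20 µM radicicol positive controls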
ATG4B inh – blocks human ATG4B protease cleavage of LC3 substrate; Q9Y4P1; 340,000 tested, 0.51% active; inhibition, % at 8.33 µM; ATG4B cleavage of LC3-PLA2, NBD-HPC fluorescence, 1 h; in the data active = inhibition above about 40%
Target sequence (Q9Y4P1 whole entry, looked up): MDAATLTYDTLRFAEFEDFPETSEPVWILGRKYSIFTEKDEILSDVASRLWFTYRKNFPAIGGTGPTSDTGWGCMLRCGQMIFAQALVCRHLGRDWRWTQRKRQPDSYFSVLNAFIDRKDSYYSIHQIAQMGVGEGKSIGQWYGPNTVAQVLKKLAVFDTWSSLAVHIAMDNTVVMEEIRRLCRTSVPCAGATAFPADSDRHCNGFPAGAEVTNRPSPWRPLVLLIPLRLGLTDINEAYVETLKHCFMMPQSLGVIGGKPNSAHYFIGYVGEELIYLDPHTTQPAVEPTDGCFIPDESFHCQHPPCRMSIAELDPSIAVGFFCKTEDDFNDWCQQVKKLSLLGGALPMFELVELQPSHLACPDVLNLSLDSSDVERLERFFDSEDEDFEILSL
tim23-1 inh – tim23-1 yeast growth inhibition. S. cerevisiae tim23-1 growth, BacTiter-Glo luminescence, 24 h. inhibition, % at 20 µM. 330,000 tested, 1.3% active;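 active = growth inhibition of the mutant yeast at or above 50%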;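 also: temperature-sensitive mutant grown at 25 °C; plate controls were DMSO-treated mutant yeast for no effect and medium wells lacking yeast for full effect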
TIM10 inh – TIM10 yeast growth inhibition. S. cerevisiae TIM10 strain growth, BacTiter-Glo luminescence, 24 h. inhibition, % at 10 µM. 330,000 tested, 1.4% active. AID 463195;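 active = inhibition of 40% or more at the single tested concentration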;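 also: wild-type TIM10 isogenic control strain grown at permissive 25 °C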
SKKanGAS inh – blocks kanamycin growth of S. pyogenes SKKanGAS strain; BacTiter-Glo, 6 h; inhibition, % at 7.5 µM; 300,000 tested, 1.3% active; AID 1662;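 active = mean replicate score, as percent of positive control median, at least 50; inconclusive = mean below 50 but one replicate at or above 50; inactive = mean and every replicate below 50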;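 also: strain carries kanamycin resistance gene driven by streptokinase promoter and grows in 40 µg/ml kanamycin; loss of luminescence reflects streptokinase promoter inhibition or plain growth inhibition; 0% = median of DMSO wells and 100% = positive control at its reference dose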
tim10-1 inh – tim10-1 yeast growth inhibition; S. cerevisiae tim10-1 ts strain growth, BacTiter-Glo, 24 h; inhibition, % at 20 µM; 330,000 tested, 2.2% active; AID 463190;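 active = inhibition of at least 40%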;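 also: mutant grown at 25 °C; 0% = DMSO wells with yeast and 100% = wells holding no yeast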
tim10-1 confirm – confirmation of tim10-1 mutant yeast growth inhibitors; shares compounds with tim10-1 inh; S. cerevisiae tim10-1 ts strain growth, BacTiter-Glo, 24 h; inhibition, % at 20 µM; 7,400 tested, 56% active;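 active = inhibition of yeast growth at or above a set limit in either of two repeat tests at 20 µM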;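 also: tim10-1 mutant grown at permissive 25 °C to find synthetic lethal compounds; 0% = DMSO yeast wells and 100% = medium wells without yeast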
TIM10 conf – confirmation of TIM10 yeast growth inhibitors. shares compounds with TIM10 inh. S. cerevisiae tim10 strain growth, BacTiter-Glo luminescence, 24 h. inhibition, % at 10 µM. 4,600 tested, 63% active. AID 463215;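 active = inhibition of yeast growth at or above a set limit in either of two replicates at 10 µM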;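 also: this counterscreen used the strain with wild-type TIM10; 0% = yeast with DMSO and 100% = medium wells lacking yeast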
tim23-1 conf – tim23-1 yeast growth inhibition, confirmed; shares compounds with tim23-1 inh; 4,400 tested, 83% active; S. cerevisiae tim23-1 growth, BacTiter-Glo luminescence, 24 h; inhibition, % at 20 µM;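 active = inhibition above about 39% in either of two replicate wells at 20 µM, limit read from the data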;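 also: temperature-sensitive tim23-1 mutant grown at 25 °C; 0% = DMSO wells with yeast and 100% = medium wells without yeast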
* = called active by the depositor; ? = inconclusive; . = not tested or not shown.

SMILES | PfHsp90 yeast 2 | ATG4B inh | tim23-1 inh | TIM10 inh | SKKanGAS inh | tim10-1 inh | tim10-1 confirm | tim23-1 conf | others
O=C(COc1ccccc1Br)c1ccc(O)cc1O | -16 | -3 | 66* | 32 | 2 | 50* | 40* | 58*
CCOC(=O)C1CCN(C2=NC(=O)/C(=C/c3ccc(Cl)cc3)S2)CC1 | -50 | -10 | 50* | 32 | -22 | 49* | 32* | 44*
O=c1oc(-c2ccco2)nc2sc3c(c12)CCCC3 | -27 | 13 | 54* | 47* | 17 | 46* | 31* | 42* | TIM10 conf=43*
C=CCN1C(=O)C(C(C)CC)NC1=S (stereo not given) | . | -5 | 10 | -4 | . | 6 | . | .
N/C(Cc1ccc([N+](=O)[O-])cc1)=N\OC(=O)c1ccccc1Br | -70 | -6 | 62* | 88* | 1 | 52* | 56* | 88* | TIM10 conf=-8
COc1ccc(C(=S)N2CCN(c3cccc(Cl)c3)CC2)c(OC)c1 | -14 | 6 | 30 | 15 | -2 | 13 | . | .
Fc1cccc(-n2cc(-c3ccccc3)c3c(=S)nc[nH]c32)c1 | -98 | 1 | 55* | 36 | 84* | 40* | 32* | 48*
COc1ccc(-c2cc(-c3cc(OC)ccc3O)[nH]n2)cc1 | . | 6 | 59* | 51* | 15 | 44* | 29* | 61* | TIM10 conf=42*
C(=C\c1nc(N2CCCCCC2)c2ccccc2n1)/c1ccccc1 | -23 | 7 | 50* | 44* | 42 | 46* | 31* | 38 | TIM10 conf=19
O=C(CNc1ccc(Cl)c(C(F)(F)F)c1)N1CCN(S(=O)(=O)c2ccccc2)CC1 | 2 | -14 | . | . | . | . | . | .
O=C(NO)c1ccc(C(=O)N(C2CCCCC2)C2CCCCC2)cc1 | . | 1 | 64* | 51* | 8 | 53* | 41* | 71* | TIM10 conf=39*
COc1ccc2cc(/C=C/C(=O)c3ccco3)c(Cl)nc2c1 | . | . | 52* | 46* | 0 | 45* | 38* | 48* | TIM10 conf=16
CC(=O)N1CCOc2ccc(S(=O)(=O)Nc3ncccc3C)cc21 | 9 | -3 | 6 | 0 | -2 | 6 | . | .
COC(=O)[C@@H]1[C@@H](C#N)C2(c3ccccc3-c3ccccc32)N(c2ccc(Cl)cc2)N1C#N | 100* | 0 | 58* | 44* | ? | 50* | 36* | 63* | TIM10 conf=-4
Cc1cccc(NS(=O)(=O)c2ccc(C)c(C(=O)N(C)C)c2)c1 | 0 | -1 | -15 | -9 | . | -8 | . | .
CCOC(=O)c1cccc(NC(=O)N2CCOCC2)c1 | -5 | -4 | 9 | 7 | 3 | 7 | . | .
O=[N+]([O-])c1cc(-c2nc(-c3ccncc3)no2)cc([N+](=O)[O-])c1 | 29 | -9 | 72* | 69* | -1 | 76* | 67* | 81* | TIM10 conf=-17
Oc1ccc(Br)cc1-c1cc(-c2ccc(Cl)cc2)n[nH]1 | 11 | 1 | 15 | 16 | 27 | 36 | . | .
COc1ccccc1NC(=O)COC(=O)CCn1c(C)csc1=O | -51 | -3 | 17 | -2 | -10 | 7 | . | .
CCn1c(SCC(=O)Nc2ccc(OC)cc2)nc2c1c(=O)n(C)c(=O)n2C | 6 | -2 | 19 | -9 | -4 | 21 | . | .
C/C(=N\NC(=S)NC1CCCCC1)c1ccccc1 | -43 | 34 | 30 | -6 | 0 | 23 | . | .
COc1cccc(C(=O)Nc2nc3ccccc3[nH]2)c1 | 17 | 0 | 6 | 5 | 31 | -12 | . | .
Cc1cccc(NC(c2ccc(C)s2)c2ccc3ccc(C)nc3c2O)n1 (stereo not given) | -8 | 6 | 57* | 34 | 77* | 93* | 86* | 45*
O=C(Nc1cc2c(oc1=O)CCCC2=O)c1cccc(Cl)c1 | 13 | 1 | 25 | 4 | -6 | 37 | . | .
COc1ccc(C2C3C=CCC(c4cccc(-c5ccc(C)cc5)c4)C3C(=O)N2Cc2ccccc2)cc1Cl (stereo not given) | -5 | 0 | 53* | 56* | 2 | 46* | 40* | 54* | TIM10 conf=22
SMILES | PfHsp90 yeast 2 | ATG4B inh | tim23-1 inh | TIM10 inh | SKKanGAS inh | tim10-1 inh | tim10-1 confirm | tim23-1 conf | others
COc1ccc(/C(N)=N/OC(=O)c2cccc([N+](=O)[O-])c2)cc1 | -41 | 1 | 66* | 32 | 7 | 42* | 54* | 74*
Cc1cc(C(=O)Nc2nnc(C3CCCCC3)s2)no1 | -5 | 11 | 47 | 36 | 0 | 23 | . | .
O=C1C(=O)N(CCOCCO)C(c2ccccn2)/C1=C(\O)c1ccccc1 (stereo not given) | 24 | -9 | 4 | -5 | -4 | 22 | . | .
COc1ccc(NC(C)=O)c(C)c1 | 1 | 5 | -8 | -15 | 4 | -14 | . | .
CC(=O)c1cccc(N(C(=O)c2csnn2)C(C(=O)NC2CCCC2)c2ccccc2)c1 (stereo not given) | 12 | -4 | 12 | -22 | -2 | -4 | . | .
O=C1NN=C(c2ccccc2)CC1c1c[nH]c2ccccc12 (stereo not given) | 6 | 1 | 14 | 17 | -4 | 16 | . | .
COc1ccc(/C=N\NC(=S)SCN2C(=O)C3CCC(C)(C2=O)C3(C)C)cc1 (stereo not given) | -41 | -16 | 52* | 52* | 4 | 49* | 40* | 51* | TIM10 conf=-8
CS(=O)(=O)c1ccc(S(=O)CC(=O)OCc2ccccc2)c([N+](=O)[O-])c1 (stereo not given) | -18 | -21 | . | . | -4 | . | . | .
CN1/C(=C\C=C(/C#N)C(=O)Nc2ccc(Cl)cc2)C(C)(C)c2ccccc21 | 0 | 7 | 0 | -1 | -2 | -7 | . | .
CC(=NC1CC1)c1c(-c2ccccc2)[nH]n(-c2nc3ccccc3s2)c1=O | -15 | -13 | 53* | 64* | 33 | 53* | 56* | 52* | TIM10 conf=49*
COc1cccc(-n2nc(C#N)c(Cl)cc2=O)c1 | -38 | 13 | 62* | 55* | 8 | 68* | 56* | 63* | TIM10 conf=39*
Cc1ccc(C)c2c1[nH]c1ccc([N+](=O)[O-])cc12 | -36 | -6 | 68* | 39 | 31 | 50* | 31* | 51*
O=c1oc(-c2ccccc2Cl)nc2ccsc12 | 1 | 22 | 70* | 34 | 1 | 44* | 35* | 60*
Cc1ccc(C(=O)Nc2nc3ccccc3[nH]2)cc1 | 29 | 5 | 9 | 4 | . | -20 | . | .
COc1ccc(/C(N)=N/OC(=O)c2cccc([N+](=O)[O-])c2C)cc1 | -18 | 5 | 72* | 83* | -9 | 65* | 53* | 60* | TIM10 conf=78*
